A short description of test [1]: A CellTox Green Cytotoxicity Assay to monitor cytotoxicity in HEK293 cells - 32 hour (AID 1224881). Note: nearly all actives have a fitted effect of over 40% in size. Note: potency is the fitted concentration of half-maximal effect. A digest of the protocol:
(§1)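 HEK293 cells, 600/well, were preincubated 5 hours and then exposed to compounds at 37 C for up to 40 hours. A cell-impermeant cyanine dye staining dead-cell DNA was read by fluorescence at 0, 8, 16, 24, 32 and 40 h time points.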

Test [2] in a line: A CellTox Green Cytotoxicity Assay to monitor cytotoxicity in HepG2 cells - 0 hour (AID 1224882). Note: nearly all actives have a fitted effect of over 35% in size. The gist of the method:
(§2)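 HepG2 cells, 600/well, preincubated 5 h with CellTox Green dye, then exposed to Tox21 compounds in DMSO at 37 C for up to 40 h. Dead-cell DNA fluorescence read at the indicated time point.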

Test [3] is described as follows: A CellTox Green Cytotoxicity Assay to monitor cytotoxicity in HEK293 cells - 8 hour (AID 1224884). Note: nearly all actives have a fitted effect of over 35% in size. The gist of the method: as §1
The nature of test [4]: qHTS RealTime-Glo MT Cell Viability Assay in HepG2 cells - 16 hour (AID 1224885). Note: nearly all actives have a fitted effect of over 50% in size. A digest of the protocol: (§3)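 Real-time, nonlytic viability: 600 HepG2 cells/well mixed with NanoLuc enzyme plus prosubstrate; 5 h settle, compound (DMSO) added by pintool; luminescence monitored over 40 h at 37 C.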
A short description of test [5]: qHTS RealTime-Glo MT Cell Viability Assay in HEK293 cells - 24 hour (AID 1224886). Note: top concentration of the series differs between compounds; nearly all actives have a fitted effect of over 50% in size. A digest of the protocol: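 Cells + reagent dispensed (600 cells/well, HEK293) → 5 h at 37 C/5% CO2 → 23 nL compound in DMSO pinned → 40 h at 37 C → luminescence read at 0, 8, 16, 24, 32, 40 h.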
Test [6] can be described thus: qHTS RealTime-Glo MT Cell Viability Assay in HEK293 cells - 8 hour (AID 1224887). Note: top concentration of the series differs between compounds; nearly all actives have a fitted effect of over 50% in size. A digest of the protocol:
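600 cells/well were plated with the nonlytic NanoLuc/prosubstrate reagent, pre-incubated 5 h, then given 23 nL of compound in DMSO. Incubation at 37 C for 40 h, with luminescence from viable-cell-reduced substrate read repeatedly from 0 h.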
For orientation: qHTS replaces the single test concentration by a dilution series.

Test [7] is described as follows: A CellTox Green Cytotoxicity Assay to monitor cytotoxicity in HEK293 cells - 16 hour (AID 1224888). Note: nearly all actives have a fitted effect of over 35% in size. The gist of the method: as §1
A short description of test [8]: qHTS RealTime-Glo MT Cell Viability Assay in HepG2 cells - 0 hour (AID 1224889). Note: nearly all actives have a fitted effect of over 50% in size. A digest of the protocol: as §3
Test [9] is described as follows: A CellTox Green Cytotoxicity Assay to monitor cytotoxicity in HepG2 cells - 8 hour (AID 1224890). Note: nearly all actives have a fitted effect of over 45% in size. A digest of the protocol:
as §2

The nature of test [10]: qHTS assay to identify small molecule antagonists of the estrogen receptor alpha (ER-alpha) signaling pathway using the BG1 cell line in the presence of 0.1 nM 17-beta-estradiol - cell viability counter screen (AID 1259241). Note: nearly all actives have a fitted effect of over 40% in size. A digest of the protocol: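 VM7Luc4E2, 4,000 cells/well, phenol red-free medium + 10% charcoal-stripped FBS; 24 hr plating; cpd + 0.1 nM E2 final, 22 hr 37C/5% CO2; CellTiter-Fluor 30 min, fluorescence.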

Test [11] in a line: qHTS assay to identify small molecule antagonists of the androgen receptor (AR) signaling pathway using the MDA cell line in the presence of 0.5 nM R1881 - cell viability counter screen (AID 1259242). Note: nearly all actives have a fitted effect of over 45% in size. A digest of the protocol: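 MDA-kb2 cells (MMTV-luciferase, AR/GR responsive) were treated with compounds plus 0.5 nM R1881 (final) for 16 hr at 37C, 0% CO2. Viability was then read in the same wells as live-cell protease fluorescence (CellTiter-Fluor, 30 min).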

The nature of test [12]: qHTS assay to identify small molecule phospholipidosis (PLD) inducers (AID 1259344; active = well fitted curve in the direction sought with a large enough effect; an effect the other way counts as inactive or inconclusive). A digest of the protocol:
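Quantitative HTS in HepG2: compound plus LipidTOX Red dye for 24 h, paraformaldehyde fixation with Hoechst 33342, widefield high-content imaging; amiodarone as positive and DMSO as negative control.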

Test [13] is described as follows: qHTS assay to identify small molecule HDAC inhibitors (AID 1259364). Note: top concentration of the series differs between compounds; nearly all actives have a fitted effect of over 45% in size. A digest of the protocol:
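Wild-type HCT-116 cells, plated overnight at 37 C, exposed to compounds 2 hr at 37 C; luminogenic HDAC-Glo substrate then added 30 min at room temperature. Luminescence reports relative endogenous class I/II HDAC activity.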

A short description of test [14]: qHTS assay to identify small molecule HDAC inhibitors - cell viability counter screen (AID 1259365). A digest of the protocol:
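Luminescence from CellTiter-Glo, developed 30min at room temperature, reports viability of wild-type HCT-116 cells treated 2hr with compounds at 37 C and 5% CO2 after overnight plating.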

Test [15] in a line: qHTS assay to identify small molecule agonists of the sonic hedgehog signaling (Shh) pathway - cell viability counter screen (AID 1259366). Note: nearly all actives have a fitted effect of over 50% in size. Note: potency is the fitted concentration of half-maximal effect. A digest of the protocol:
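Cytotoxicity counter screen run in the same wells as the Shh reporter assay. NIH/3T3 cells carrying a Gli1 response element–driven luciferase were treated with DMSO-dissolved compounds for 24hr, and live-cell protease activity was measured with CellTiter-Fluor.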

Test [16] is described as follows: qHTS assay to identify small molecule agonists of the sonic hedgehog signaling (Shh) pathway (AID 1259368; calls by dose curve;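 note: NIH/3T3-derived 3T3Gli1-Luc cells carrying a stable Gli1-driven firefly luciferase reporter; series mostly up to about 92 µM; nearly all actives have a fitted effect of over 15% in size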). A digest of the protocol: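 NIH/3T3-derived 3T3Gli1-Luc cells with stably integrated Gli1-driven firefly luciferase, 2,000 cells/well, compounds added after 4 hr. Incubated 24 hr at 37C, 5% CO2; luminescence read after 30 min with luciferase reagent at room temperature.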

Test [17] can be described thus: qHTS assay to identify small molecule antagonists of the sonic hedgehog signaling (Shh) pathway (AID 1259369; calls by dose curve; note: nearly all actives have a fitted effect of over 45% in size; note: potency is the fitted concentration of half-maximal effect). The gist of the method: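 NIH/3T3-derived Gli1-Luc reporter cells plated 4 h, dosed with compound, then stimulated with conditioned medium for 24 h at 37 C. Firefly luciferase luminescence read after 30 min with detection reagent at room temperature.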
Test [18] has as its target Estrogen receptor (Homo sapiens) (UniProt P03372). Kind of test: qHTS assay to identify small molecule antagonists of the estrogen receptor alpha (ER-alpha) signaling pathway using the BG1 cell line in the presence of 0.1 nM 17-beta-estradiol (AID 1259244). Note: nearly all actives have a fitted effect of over 50% in size. The gist of the method: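 VM7Luc4E2 cells (endogenous full-length ER-alpha, 4×ERE-luciferase), kept 5 days in phenol red-free, charcoal-stripped FBS medium; 4,000 cells/well. Compounds added with 0.1 nM (final) 17beta-estradiol, 22 hr at 37C; luminescence read with ONE-Glo after 30 min.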

The nature of test [19]: qHTS assay to identify small molecule antagonists of the sonic hedgehog signaling (Shh) pathway - cell viability counter screen (AID 1259367). Note: nearly all actives have a fitted effect of over 55% in size. Note: potency is the fitted concentration of half-maximal effect. The gist of the method: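 Seed 3T3 Gli1-Luc cells at 2,000 per well; incubate 4 hr; add compound in DMSO, then conditioned medium; incubate at 37C with 5% CO2; add CellTiter-Fluor after 23 hr; read fluorescence 1 hr later.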

Several values for one entry are separate records, joined by “and”; a condition that tells them apart may be missing. Equal entries are not always repeated. Records with an inconclusive call do not appear. A structure can be active in one record and inactive in another. Activity calls are given as the source filed them. Unless noted, calls come from the whole dose curve; as a rule, active = well fitted curve in the direction sought with a large enough effect in the repeat runs; inconclusive = weak or mixed curves; inactive = no such curve, though single readings can be large; an effect the other way counts as inactive or inconclusive.

Here are results for seven compounds from PubChem BioAssay (Tox21).

Estrogen receptor (Homo sapiens), sequence (P03372 whole entry, looked up): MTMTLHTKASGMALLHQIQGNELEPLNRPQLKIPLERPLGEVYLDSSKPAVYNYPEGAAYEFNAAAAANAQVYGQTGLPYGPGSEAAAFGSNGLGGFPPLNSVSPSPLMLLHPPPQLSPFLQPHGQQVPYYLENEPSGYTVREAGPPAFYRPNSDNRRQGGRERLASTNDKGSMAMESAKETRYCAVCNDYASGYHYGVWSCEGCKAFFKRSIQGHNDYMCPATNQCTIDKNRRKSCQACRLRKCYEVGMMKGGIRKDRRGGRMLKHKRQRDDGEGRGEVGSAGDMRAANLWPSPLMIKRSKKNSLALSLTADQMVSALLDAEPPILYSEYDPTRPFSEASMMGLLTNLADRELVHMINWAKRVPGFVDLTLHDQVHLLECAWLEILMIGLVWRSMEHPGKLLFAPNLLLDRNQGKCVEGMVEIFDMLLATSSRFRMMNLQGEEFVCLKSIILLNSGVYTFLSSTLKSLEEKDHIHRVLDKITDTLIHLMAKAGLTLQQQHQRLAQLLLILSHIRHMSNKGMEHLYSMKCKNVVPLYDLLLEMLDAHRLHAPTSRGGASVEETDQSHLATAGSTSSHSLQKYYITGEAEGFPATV

As for `N[C@@H](Cc1ccc(N(CCCl)CCCl)cc1)C(=O)O`, the Potency result in [1], in test [2], in test [3], in test [4], in [5] and in [6] was “inactive” throughout. Also, the Potency entry in test [7], in test [8], in test [9], in test [10], in test [11] and in test [13] was “inactive” throughout. For the same compound, the Potency result in test [15], in test [16] and in test [17] was “inactive” throughout. For the same compound, the compound was called inactive in test [12] and in test [14].

For `c1cc(OCC2CO2)ccc1Cc1ccc(OCC2CO2)cc1` (stereo not given), the Potency entry in test [1], in [2], in test [3], in test [4], in test [5] and in test [6] was “inactive” throughout. For the same compound, the Potency result in [7], in [8], in [9], in test [10], in [11] and in test [18] was “inactive” throughout. The Potency entry in test [13] and in test [16] was “inactive” each time. The call in test [14] was inactive. In addition, the Potency in test [15] was 27.3 µM (active); in [19] it was 61.1 µM (active); in test [17], 19.4 µM (active) and 21.7 µM (active).

As to `CC(C)(C)c1ccccc1O`, the Potency in test [1] is 44.2 µM (active) and inactive. Moreover, the Potency result in test [2], in test [3], in test [4], in test [5], in test [6] and in [7] was “inactive” in each case. For the same compound, the Potency result in [8], in test [10], in test [15], in test [19], in [16] and in test [17] was “inactive” each time. In [14], the compound was classed as inactive.

In the case of `Nc1ccc(Cl)c(Cl)c1`, the Potency result in test [1], in test [2], in test [3], in test [4], in test [5] and in test [6] was “inactive” throughout. In addition, the Potency entry in test [7], in test [8], in test [9], in [10], in [11] and in test [13] was “inactive” in each case. Further, the Potency result in test [15], in test [19], in test [16] and in test [17] was “inactive” in each case. Further, the result in test [14] was inactive.

Take `CCOP(=S)(OCC)O/N=C(\C#N)c1ccccc1`: the Potency entry in test [1], in test [2], in test [3], in test [4], in test [5] and in test [6] was “inactive” each time. Besides, the Potency result in [7], in test [8], in [9], in [10], in [11] and in [13] was “inactive” each time. Moreover, the Potency result in test [15], in test [19], in test [16] and in test [17] was “inactive” each time. The outcome in test [12] and in test [14] was inactive.

With `Cc1cc(C)cc(C)c1`, the Potency entry in [1], in [2], in test [3], in test [4], in test [5] and in test [6] was “inactive” in each case. The Potency entry in test [7], in test [8], in [9], in test [10], in test [15] and in test [19] was “inactive” throughout. In addition, the Potency entry in test [16] and in test [17] was “inactive” in each case. Further, the compound was classed as inactive in test [14].

Turning to `C=CCN(CC=C)C(=O)C(Cl)Cl`, the Potency result in [1], in [2], in test [3], in [4], in test [5] and in test [6] was “inactive” in each case. Moreover, the Potency result in test [7], in test [8], in test [9], in test [10], in [13] and in [15] was “inactive” in each case. Further, the Potency entry in test [19], in test [16] and in test [17] was “inactive” in each case. The result in test [14] was inactive.
